Where a chain is given by its changes, count along the chain named. In all, about 16,000 sequences were measured (“ka relative to ugcaugu”: median about 0.096, highest 2% from about 0.35 on). Many of the other results were omitted from the sample, so the highest values are more common in it than they were.

The record followed here is PMC9911399, “Two distinct binding modes provide the RNA-binding protein RbFox with extraordinary sequence specificity”.

T1: RBFOX1 RRM RbFoxmut (Fox-RRM*) (Homo sapiens, UniProt Q9NWB1 109-208, R118D;E147R;N151S;E152T)
T1 sequence: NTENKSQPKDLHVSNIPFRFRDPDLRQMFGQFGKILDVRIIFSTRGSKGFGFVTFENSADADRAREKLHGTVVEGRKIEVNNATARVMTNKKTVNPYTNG

B1: CUUGCGU (DNA:RNA)
RNA: GGGAGACCGGAAUUCAGAUUGUCCCUUGCGUUUAAAUCCCGUCGUAGCCACCA
DNA 1: CAATCTGAATTCCGGTCTCCC
DNA 2: TGGTGGCTACGACGGGATT
B2: AGCACGA (DNA:RNA)
RNA: B1 RNA with C25A, U26G, U27C, G28A, U31A
DNA 1: CAATCTGAATTCCGGTCTCCC
DNA 2: TGGTGGCTACGACGGGATT
B3: UGCUGCU (DNA:RNA)
RNA: B1 RNA with C25U, U26G, U27C, G28U, C29G, G30C
DNA 1: CAATCTGAATTCCGGTCTCCC
DNA 2: TGGTGGCTACGACGGGATT
B4: UGCUUGC (DNA:RNA)
RNA: B1 RNA with C25U, U26G, U27C, G28U, C29U, U31C
DNA 1: CAATCTGAATTCCGGTCTCCC
DNA 2: TGGTGGCTACGACGGGATT
B5: UGCUUGU (DNA:RNA)
RNA: B1 RNA with C25U, U26G, U27C, G28U, C29U
DNA 1: CAATCTGAATTCCGGTCTCCC
DNA 2: TGGTGGCTACGACGGGATT
B6: CUGCUGC (DNA:RNA)
RNA: B1 RNA with U27G, G28C, C29U, U31C
DNA 1: CAATCTGAATTCCGGTCTCCC
DNA 2: TGGTGGCTACGACGGGATT
B7: CCCCUGC (DNA:RNA)
RNA: B1 RNA with U26C, U27C, G28C, C29U, U31C
DNA 1: CAATCTGAATTCCGGTCTCCC
DNA 2: TGGTGGCTACGACGGGATT
B8: CUGCUUG (DNA:RNA)
RNA: B1 RNA with U27G, G28C, C29U, G30U, U31G
DNA 1: CAATCTGAATTCCGGTCTCCC
DNA 2: TGGTGGCTACGACGGGATT
B9: UUACGGC (DNA:RNA)
RNA: B1 RNA with C25U, U27A, G28C, C29G, U31C
DNA 1: CAATCTGAATTCCGGTCTCCC
DNA 2: TGGTGGCTACGACGGGATT
B10: UUCGUUU (DNA:RNA)
RNA: B1 RNA with C25U, U27C, C29U, G30U
DNA 1: CAATCTGAATTCCGGTCTCCC
DNA 2: TGGTGGCTACGACGGGATT
B11: AAGUGAC (DNA:RNA)
RNA: GGGAGACCGGAAUUCAGAUUGUCCAAGUGACUUAAAUCCCGUCGUAGCCACCA
DNA 1: CAATCTGAATTCCGGTCTCCC
DNA 2: TGGTGGCTACGACGGGATT
B12: GAUGAAA (DNA:RNA)
RNA: B11 RNA with A25G, G27U, U28G, G29A, C31A
DNA 1: CAATCTGAATTCCGGTCTCCC
DNA 2: TGGTGGCTACGACGGGATT
B13: ACAUGUU (DNA:RNA)
RNA: B11 RNA with A26C, G27A, A30U, C31U
DNA 1: CAATCTGAATTCCGGTCTCCC
DNA 2: TGGTGGCTACGACGGGATT
B14: CCGCCUC (DNA:RNA)
RNA: B11 RNA with A25C, A26C, U28C, G29C, A30U
DNA 1: CAATCTGAATTCCGGTCTCCC
DNA 2: TGGTGGCTACGACGGGATT
B15: UUGACUG (DNA:RNA)
RNA: B1 RNA with C25U, U27G, G28A, G30U, U31G
DNA 1: CAATCTGAATTCCGGTCTCCC
DNA 2: TGGTGGCTACGACGGGATT
B16: GGUGUGA (DNA:RNA)
RNA: B1 RNA with C25G, U26G, C29U, U31A
DNA 1: CAATCTGAATTCCGGTCTCCC
DNA 2: TGGTGGCTACGACGGGATT
B17: GGUGAUU (DNA:RNA)
RNA: B1 RNA with C25G, U26G, C29A, G30U
DNA 1: CAATCTGAATTCCGGTCTCCC
DNA 2: TGGTGGCTACGACGGGATT
B18: GUCGUGA (DNA:RNA)
RNA: B1 RNA with C25G, U27C, C29U, U31A
DNA 1: CAATCTGAATTCCGGTCTCCC
DNA 2: TGGTGGCTACGACGGGATT
B19: GGUGAUG (DNA:RNA)
RNA: B1 RNA with C25G, U26G, C29A, G30U, U31G
DNA 1: CAATCTGAATTCCGGTCTCCC
DNA 2: TGGTGGCTACGACGGGATT
B20: GUGAUUG (DNA:RNA)
RNA: B11 RNA with A25G, A26U, U28A, G29U, A30U, C31G
DNA 1: CAATCTGAATTCCGGTCTCCC
DNA 2: TGGTGGCTACGACGGGATT
B21: GUGACUG (DNA:RNA)
RNA: B1 RNA with C25G, U27G, G28A, G30U, U31G
DNA 1: CAATCTGAATTCCGGTCTCCC
DNA 2: TGGTGGCTACGACGGGATT
B22: GUGAUCG (DNA:RNA)
RNA: B11 RNA with A25G, A26U, U28A, G29U, A30C, C31G
DNA 1: CAATCTGAATTCCGGTCTCCC
DNA 2: TGGTGGCTACGACGGGATT
B23: GUGAAUC (DNA:RNA)
RNA: B11 RNA with A25G, A26U, U28A, G29A, A30U
DNA 1: CAATCTGAATTCCGGTCTCCC
DNA 2: TGGTGGCTACGACGGGATT
B24: GUGAUUC (DNA:RNA)
RNA: B11 RNA with A25G, A26U, U28A, G29U, A30U
DNA 1: CAATCTGAATTCCGGTCTCCC
DNA 2: TGGTGGCTACGACGGGATT
B25: GCGUGAA (DNA:RNA)
RNA: B11 RNA with A25G, A26C, C31A
DNA 1: CAATCTGAATTCCGGTCTCCC
DNA 2: TGGTGGCTACGACGGGATT
B26: GUGACCG (DNA:RNA)
RNA: B1 RNA with C25G, U27G, G28A, G30C, U31G
DNA 1: CAATCTGAATTCCGGTCTCCC
DNA 2: TGGTGGCTACGACGGGATT
B27: ACCUAUU (DNA:RNA)
RNA: B11 RNA with A26C, G27C, G29A, A30U, C31U
DNA 1: CAATCTGAATTCCGGTCTCCC
DNA 2: TGGTGGCTACGACGGGATT
B28: GCUCCGG (DNA:RNA)
RNA: B1 RNA with C25G, U26C, G28C, U31G
DNA 1: CAATCTGAATTCCGGTCTCCC
DNA 2: TGGTGGCTACGACGGGATT
B29: AUCUGAU (DNA:RNA)
RNA: B11 RNA with A26U, G27C, C31U
DNA 1: CAATCTGAATTCCGGTCTCCC
DNA 2: TGGTGGCTACGACGGGATT
B30: UCGGCUA (DNA:RNA)
RNA: B1 RNA with C25U, U26C, U27G, G30U, U31A
DNA 1: CAATCTGAATTCCGGTCTCCC
DNA 2: TGGTGGCTACGACGGGATT
B31: AAGGAAC (DNA:RNA)
RNA: B11 RNA with U28G, G29A
DNA 1: CAATCTGAATTCCGGTCTCCC
DNA 2: TGGTGGCTACGACGGGATT

The assay has as its target T1, RBFOX1 RRM RbFoxmut (Fox-RRM*). Briefly: EMSA; HiTS-Eq, 1 nM pool, 10 min; buffer printed only for the single-RNA assays: 10 mM Tris pH 7.5, 150 mM NaCl, 3.4 mM EDTA, 0.001% NP-40, 30 C. As to conditions: tags: His6 N-terminal (pET28a); label: 5' 32P. In outline: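 These values rest on relative association constants, computed from read-count changes of each RNA species versus the control reaction and normalised to the cognate motif. Reads came from free RNA recovered by 8% native PAGE after purified RbFox RRM (wild type or mutant) at increasing concentrations was equilibrated for 10 min in 50 µL with 1 nM of a 5′-radiolabelled pool with 7 randomized nucleotides and DNA-annealed flanks.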
For orientation: A gel shift assay detects complexes by their altered migration in electrophoresis.
Consider B1, for which the binding signal was 0.154 KA relative to UGCAUGU.
Take B2: the binding signal was 0.141 KA relative to UGCAUGU.
Consider B3, for which the binding signal is 0.12 KA relative to UGCAUGU.
Regarding B4, the binding signal is 0.264 KA relative to UGCAUGU.
Then B5, with 0.428 KA relative to UGCAUGU; and B6, with 0.126 KA relative to UGCAUGU; and B7, with 0.0955 KA relative to UGCAUGU.
With B8, the binding signal was 0.423 KA relative to UGCAUGU.
As for B9, the figure is 0.0823 KA relative to UGCAUGU; as for B10, 0.112 KA relative to UGCAUGU.
Take B11: the binding signal is 0.0758 KA relative to UGCAUGU.
For the molecule B12, the binding signal was 0.0758 KA relative to UGCAUGU.
Regarding B13, the binding signal was 0.127 KA relative to UGCAUGU.
As for B14, the figure is 0.0617 KA relative to UGCAUGU; as for B15, 0.243 KA relative to UGCAUGU.
With B16, the binding signal was 0.112 KA relative to UGCAUGU.
Consider B17, for which the binding signal is 0.0776 KA relative to UGCAUGU.
For the molecule B18, the binding signal is 0.126 KA relative to UGCAUGU.
In the case of B19, the binding signal was 0.412 KA relative to UGCAUGU.
Turning to B20, the binding signal was 0.454 KA relative to UGCAUGU.
For the molecule B21, the binding signal was 0.387 KA relative to UGCAUGU.
As for B22, the binding signal is 0.32 KA relative to UGCAUGU.
B23: the binding signal was 0.42 KA relative to UGCAUGU.
Consider B24, for which the binding signal was 0.159 KA relative to UGCAUGU.
B25: the binding signal was 0.119 KA relative to UGCAUGU.
Then B26, with 0.162 KA relative to UGCAUGU.
Take B27: the binding signal is 0.107 KA relative to UGCAUGU.
Then B28, with 0.0646 KA relative to UGCAUGU.
Then B29, with 0.0592 KA relative to UGCAUGU; and B30, with 0.106 KA relative to UGCAUGU.
Regarding B31, the binding signal is 0.057 KA relative to UGCAUGU.
